Experimental findings from PubChem BioAssay AID1508637 (National Center for Advancing Translational Sciences (NCATS), 2021) are described below.

Results filed as inconclusive are left out. The source made the active and inactive calls. Calls come from the whole dose curve; as a rule, active = well fitted inhibition curve with a large enough effect; inconclusive = small, poorly fitted or top-dose-only effect; inactive = flat fitted curve, though single readings scatter. Starred links: 1 amine or outer side, 2 acyl side, 3 side chain; linkers in the order of their positions; H or OH if unused. Non-standard residues stand in square brackets, D forms with d. Residues, ends and D or L forms follow the SMILES beside them. X1 = O=C([C@@H](CC(O)CCl)O[*:1])[*:2]; aIle = CC[C@@H](C)[C@H](N)C(=O)O; NMeV = CN[C@H](C(=O)O)C(C)C; NMeA = CN[C@@H](C)C(=O)O; βAla = NCCC(=O)O

The nature of the experiment: qHTS for characterization and localization of zebrafish homologs of the human ABCB1 multidrug transporter: empty vector transfected cells. The following applies: empty vector transfected control cells, CellTiter-Glo luminescence viability, 72 h. From the text: The zebrafish has emerged as a potential model to study the blood-brain barrier (BBB) given its similarities with mammalian systems. However, little information has been available with regard to homologous ATP-binding cassette transporters expressed at the zebrafish BBB. Two transporters that are highly expressed at the human BBB are P-glycoprotein (P-gp, encoded by the ABCB1 gene) and ABCG2 (encoded by the ABCG2 gene). In this study, we focus on characterization of P-gp homologs in the zebrafish, which has two genes that are homologous to human ABCB1 - abcb4 and abcb5. We generated stably-transfected cell lines to determine their substrate specificities. […] Zebrafish abcb4 also colocalized with claudin 5 expression in brain endothelial cells.
A high-throughput screen was performed as previously described on empty vector transfected cells, P-gp-overexpressing MDR-19 cells and cells transfected with full-length zebrafish abcb4 (ZF Abcb4) or abcb5 (ZF Abcb5). Briefly, cells were plated into 1536-well plates at a density of 500 cells/well in 5 uL media. P-gp substrate compounds (approximately 90) selected from our previous study were then added at varying concentrations using a 1536-head pin tool (Kalypsis, San Diego, CA) and plates were incubated at 37C in 5% CO2 for 72 h. CellTiter-Glo reagent (Promega) was dispensed into the wells, incubated for 5 min and luminescence was read on a ViewLux instrument (Perkin-Elmer).
Cytotoxic compounds were defined as those that yielded a curve class of -1.1, -1.2, -2.1, -2.2, -2.3, or -2.4, a maximum response of >50% and an AC50 of < 10 uM. All compounds from screening analysis were tested in Vector (empty vector control), MDR-19 (P-gp overexpressing), zebrafish abcb4 (ZF Abcb4) and abcb5 (ZF Abcb5) expression cell lines.
1. Tobie D Lee, Olivia W Lee, Kyle R Brimacombe, Lu Chen, Rajarshi Guha, Sabrina Lusvarghi, Bethilehem G Tebase, Carleen Klumpp-Thomas, Robert W Robey, Suresh V Ambudkar, Min Shen, Michael M Gottesman, Matthew D Hall. A High-Throughput Screen of a Library of Therapeutics Identifies Cytotoxic Substrates of P-glycoprotein. […]
Regarding `CC[C@@H](C)[C@@H]1NC(=O)[C@@H]2CCCN2C(=O)[C@@H](CC(O)CCl)OC(=O)CCNC(=O)[C@H](C)N(C)C(=O)[C@H](C(C)C)N(C)C1=O` (stereo partly drawn) (cyclo([NMeA][βAla][X1]P[aIle][NMeV])), the Potency is 1390 nM (active).

`C=CCON=C(C[C@H]1O[C@@H]2O[C@]3(C)CC[C@@H]4[C@H](C)CC[C@@H]([C@H]1C)[C@@]24OO3)[C@H]1O[C@@H]2O[C@]3(C)CC[C@H]4[C@H](C)CC[C@@H]([C@@H]1C)[C@@]24OO3`: the Potency is 187 nM (active). The value for `C[C@@H]1[C@@H](CC(C[C@H]2O[C@@H]3O[C@]4(C)CC[C@@H]5[C@H](C)CC[C@@H]([C@H]2C)[C@@]35OO4)C[S+](=O)([O-])c2ccc(COC(=O)N(C)C)cc2)O[C@@H]2O[C@]3(C)CC[C@H]4[C@H](C)CC[C@@H]1[C@@]24OO3` (stereo partly drawn) was 264 nM (active).
